# Where “and” joins values, the source holds several entries; their conditions need not be identical. Equal values may be shown once. Inconclusive results are not listed. Calls of active or inactive are those of the source. Unless noted, the call rests on the fitted dose curve.
# Test: Validation of Assay for Modulators of Lamin A Splicing (AID 1459; active means well fitted curve in the direction sought with a large enough effect in the signal ratio; the % refers to the signal ratio;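 further: cells exposed to compound for two days before reading; 0% is about no effect; ratio rise marks activators and ratio drop marks inhibitors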)
# Conditions: Lamin A splicing dual RFP/GFP fluorescence reporter; series mostly up to 9.22 µM
# Description: Hutchinson-Gilford Progeria Syndrome (HGPS) is a pediatric premature aging disease caused by a spontaneous mutation in the lamin A/C (LMNA) gene. The mutation activates a cryptic splice site in the LMNA pre-mRNA which results in production of a pre-lamin A protein that cannot be processed properly. The mutant protein accumulates in the nucleus and negatively affects numerous cellular functions. Correction of the splicing defect in HGPS patient cells using a targeted oligonucleotide (exo11) leads to reversal of the cellular disease phenotypes. To identify small molecule modulators of aberrant LMNA splicing, a homogenous assay was constructed in HeLa cells that used a GFP containing minigene to report on correction of aberrant splicing in lamin A and a RFP (DsRed2) to report on cell viability, uniformity and nonspecific effects on the assay signal. This assay was adapted to laser-scanning microplate cytometry (Acumen, TTP Labtech) where miniaturization of the assay to a 1,536-well plate format was possible.
# Bowen, W. P.; Wylie, P. G. Application of Laser-Scanning Fluorescence Microplate Cytometry in High Content Screening. Assay Drug Dev Technol 2006;4:209-221.
# Scaffidi P, Misteli T. Reversal of the cellular phenotype in the premature aging disease Hutchinson-Gilford progeria syndrome. Nat. Med. 2005;11:440-445.
# NCGC Assay Protocol Summary:
# Reagents/Controls: Stable clones expressing DsRed2 and lamin A-EGFP were generated by Cell and Molecular Technologies in S3 HeLa cells.
# HeLa cells were prepared for the assay when they were 70-90% confluent. The cells were counted and resuspended in Opti-MEM I (no phenol red; Gibco), 2% FBS, 1% penicillin/ streptomycin (Gibco) at concentration of 120 cells/uL concentration. […]
# 5 uL of HeLa cells were plated in Aurora LoBase black clear bottom (cyclic-olefin polymer) 1536-well plates at a final density of 600 cells/well. […] Following incubation the plates were read on the Acumen Explorer using the 488 nm laser. […] The ratio of the total object intensity in PMT1 (500-530 nm emission; GFP) over PMT3 (575-640 nm emission; RFP) was calculated for analysis. […]
row,SMILES,outcome
1,O=C(O)c1nn(Cc2ccc(Cl)cc2Cl)c2ccccc12,inactive
2,CC(N)C(=O)OC(C)(C)Cc1ccc(Cl)cc1 (centres undefined),inactive
3,CCCCCCCCC(=O)NCc1ccc(O)c(OC)c1,inactive

# Test: qHTS Assay for Lipid Storage Modulators (AID 1519); on activity change, negative = inhibition: on the % scale 0 is the no-effect control and ±100 the full control effect
# Conditions: Drosophila S3 cells, BODIPY lipid droplet/cell ratio, laser cytometry; at 25.7 µM (top of the series); cells loaded with oleic acid
# How it was run: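 Cells seeded at 5,000 per well were treated with compounds over a concentration series and loaded with oleic acid (400 uM, as added). Lipid droplet fluorescence (488 nm excitation, 500-530 nm channel) was read by laser-scanning cytometry and normalized to 20 uM Triacsin C.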
row,SMILES,"activity change, negative = inhibition"
1,CCC(=O)O[C@H]1CC[C@H]2[C@@H]3CCC4=CC(=O)CC[C@]4(C)[C@H]3CC[C@]12C,0.757% (inactive)
2,NC(N)=NC(=O)c1nc(Cl)c(N)nc1N,-0.295% (inactive)
3,O=C1CC2(CCCC2)CC(=O)N1CCCCN1CCN(c2ncccn2)CC1,0.205% (inactive)
4,Cc1cc(C(C)(C)C)cc(C)c1CC1=NCCN1,0.58% (inactive)
5,C[C@H](N)[C@H](O)c1ccc(O)c(O)c1,-2.9% (inactive)
6,CC(C)[N+](C)(CCC(C(N)=O)(c1ccccc1)c1ccccc1)C(C)C,-0.769% (inactive)
7,COC(=O)C1=CCCN(C)C1,0.438% (inactive)
8,CN(C)C(=O)Oc1cccc([N+](C)(C)C)c1,-1.76% (inactive)
9,c1ccc2nc(N3CCNCC3)ccc2c1,-1.91% (inactive)
10,OC(c1ccccc1)(c1ccccc1)C1CCNCC1,-3.2% (inactive)
11,O=C(CCCN1CCC(n2c(=O)[nH]c3ccccc32)CC1)c1ccc(F)cc1,0.264% (inactive)
12,COC(=O)C1=C(C)NC(C)=C(C(=O)OC)C1c1ccccc1[N+](=O)[O-],-3.56% (inactive)
13,NC(=O)CN1CCCC1=O,-1.06% (inactive)
14,COc1ccc(CN2CCNCC2)c(OC)c1OC,-1.99% (inactive)

# Same assay, conditions: Drosophila S3 cells, BODIPY lipid droplet/cell ratio, laser cytometry; at 57.5 µM (top of the series); cells loaded with oleic acid
row,SMILES,"activity change, negative = inhibition"
1,Cc1ccc(N=CN(C)C=Nc2ccc(C)cc2C)c(C)c1,14.3% (inactive)
2,NC(N)=NC(=O)c1nc(Cl)c(N)nc1N,-0.935% (inactive) and 5.62% (inactive)
3,O=C(O)c1nn(Cc2ccc(Cl)cc2Cl)c2ccccc12,-2.04% (inactive)
4,O=C1CC2(CCCC2)CC(=O)N1CCCCN1CCN(c2ncccn2)CC1,-2.21% (inactive)
5,Cc1cc(C(C)(C)C)cc(C)c1CC1=NCCN1,0.173% (inactive)
6,CC[n+]1c(-c2ccccc2)c2cc(N)ccc2c2ccc(N)cc21,1.12% (inactive)
7,CC(N)C(=O)OC(C)(C)Cc1ccc(Cl)cc1 (centres undefined),9.94% (inactive)
8,CCCCCCCCC(=O)NCc1ccc(O)c(OC)c1,-0.202% (inactive) and 0.982% (inactive)
9,CC(C)[N+](C)(CCC(C(N)=O)(c1ccccc1)c1ccccc1)C(C)C,9.64% (inactive)
10,CCCC(C)C1(CC)C(=O)N=C(S)NC1=O (centres undefined),4.86% (inactive)
11,Clc1ccc(C(OCCN2CCCCC2)c2ccccc2)cc1 (centres undefined),10.4% (inactive)
12,COC(=O)C1=CCCN(C)C1,7.06% (inactive) and -4.88% (inactive)
13,O=C(NC(=O)c1c(F)cccc1F)Nc1cc(Cl)c(OC(F)(F)C(F)C(F)(F)F)cc1Cl (centres undefined),-23.4% (inactive)
14,CCNc1nc(Cl)nc(NCC)n1,6.1% (inactive)
15,CN1[C@@H]2CC[C@H]1CC(OC(=O)c1cc(Cl)cc(Cl)c1)C2 (some centres undefined),4.19% (inactive)
16,CN(C)C(=O)Oc1cccc([N+](C)(C)C)c1,8.87% (inactive)
17,COc1ccc(C(=O)N2CCCC2=O)cc1,-0.445% (inactive)
18,c1ccc2nc(N3CCNCC3)ccc2c1,4.37% (inactive) and 6.17% (inactive)
19,CNC(=O)Oc1ccc2c(c1)[C@]1(C)CCN(C)[C@@H]1N2C,0.848% (inactive)
20,Clc1ccc(CO/N=C(\Cn2ccnc2)c2ccc(Cl)cc2Cl)c(Cl)c1,5.8% (inactive)
21,Clc1ccc(CSC(Cn2ccnc2)c2ccc(Cl)cc2Cl)cc1 (centres undefined),11.1% (inactive)
22,COC(=O)C1=C(C)NC(C)=C(C(=O)OC)C1c1ccccc1[N+](=O)[O-],-18.3% (inactive)
23,NC(=O)CN1CCCC1=O,8.11% (inactive)

# Same assay, conditions: Drosophila S3 cells, BODIPY lipid droplet/cell ratio, laser cytometry; measured here: cell count channel max response; cells loaded with oleic acid
row,SMILES,max response
1,CCC(=O)O[C@H]1CC[C@H]2[C@@H]3CCC4=CC(=O)CC[C@]4(C)[C@H]3CC[C@]12C,2.96%
2,Cc1ccc(N=CN(C)C=Nc2ccc(C)cc2C)c(C)c1,10.9%
3,NC(N)=NC(=O)c1nc(Cl)c(N)nc1N,12.3% and 6.32% and 9.51%
4,O=C(O)c1nn(Cc2ccc(Cl)cc2Cl)c2ccccc12,45.4%
5,O=C1CC2(CCCC2)CC(=O)N1CCCCN1CCN(c2ncccn2)CC1,-26.7% and -71.1%
6,Cc1cc(C(C)(C)C)cc(C)c1CC1=NCCN1,-1.09% and 8.12%
7,CC[n+]1c(-c2ccccc2)c2cc(N)ccc2c2ccc(N)cc21,2.87%
8,CC(N)C(=O)OC(C)(C)Cc1ccc(Cl)cc1 (centres undefined),6.48%
9,C[C@H](N)[C@H](O)c1ccc(O)c(O)c1,-12%
10,CCCCCCCCC(=O)NCc1ccc(O)c(OC)c1,1.44% and 21.8%
11,CC(C)[N+](C)(CCC(C(N)=O)(c1ccccc1)c1ccccc1)C(C)C,-8.79% and 5.39%
12,CCCC(C)C1(CC)C(=O)N=C(S)NC1=O (centres undefined),-3.79%
13,Clc1ccc(C(OCCN2CCCCC2)c2ccccc2)cc1 (centres undefined),15.5%
14,COC(=O)C1=CCCN(C)C1,20.3% and 3.22% and -69.9%
15,O=C(NC(=O)c1c(F)cccc1F)Nc1cc(Cl)c(OC(F)(F)C(F)C(F)(F)F)cc1Cl (centres undefined),4.92%
16,CCNc1nc(Cl)nc(NCC)n1,11.4%
17,CN1[C@@H]2CC[C@H]1CC(OC(=O)c1cc(Cl)cc(Cl)c1)C2 (some centres undefined),20.8%
18,CN(C)C(=O)Oc1cccc([N+](C)(C)C)c1,2.56% and -8.73%
19,COc1ccc(C(=O)N2CCCC2=O)cc1,21.4%
20,c1ccc2nc(N3CCNCC3)ccc2c1,-6.47% and 8.94% and 1.83%
21,CNC(=O)Oc1ccc2c(c1)[C@]1(C)CCN(C)[C@@H]1N2C,-15.1%
22,OC(c1ccccc1)(c1ccccc1)C1CCNCC1,-4.3%
23,CCCCCCCCCCCCCCCC[n+]1ccccc1,-21.8%
24,O=C(CCCN1CCC(n2c(=O)[nH]c3ccccc32)CC1)c1ccc(F)cc1,-5.85%
25,Clc1ccc(CO/N=C(\Cn2ccnc2)c2ccc(Cl)cc2Cl)c(Cl)c1,-2.06%
26,Clc1ccc(CSC(Cn2ccnc2)c2ccc(Cl)cc2Cl)cc1 (centres undefined),-1.1%
27,COC(=O)C1=C(C)NC(C)=C(C(=O)OC)C1c1ccccc1[N+](=O)[O-],-12.4% and 9.66%
28,NC(=O)CN1CCCC1=O,-2.61% and 10.4%
29,COc1ccc(CN2CCNCC2)c(OC)c1OC,-6.25%
